The test in a line: restorers of sdo1-deficient yeast growth – S. cerevisiae, bone marrow failure model, primary screen (AID 817).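 Note: z-score against mean and SD of all compound wells on the same plate.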 As to conditions: S. cerevisiae sdo1-depleted JHY4D growth rescue, at 10 µM, stronger effect = higher value, pdr5 snq2 efflux-pump mutant strain.
[1] abbreviates: OD600, measured here: growth rescue at 24 h.

The whole screen tested about 140,000 compounds, of which about 300 (0.21%) were called active. This is one part of a sample in which actives are shown more often than they occur.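 Rule for the calls: active = z-score above 3 at both the 24 hr and the 30 hr optical density reads; inactive = the rest, inconclusive results apart.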

The source of these data is PubChem BioAssay AID817 (Emory University Molecular Libraries Screening Center, 2007).

For `CCOc1cccc2c1OC1(CCCCC1)N1N=C(c3cccnc3)CC21` (configuration not stated), the z-score by setting is: (OD600 30 h) 13.5 (active); under setting [1], 3.28.
On to `Cc1cccc(C(=O)c2cccc(C)c2)c1`, for which the z-score reads like this: (OD600 30 h) -0.29 (inactive); under setting [1], -0.6.
For `O=C(CCN1C(=O)c2ccccc2C1=O)C1=NN[C@@H]2C(=O)N(c3ccc(F)cc3)C(=O)[C@H]12`, the z-score reads like this: (OD600 30 h) 0.12 (inactive); under setting [1], -0.42.
Take `Cc1nnnn1/C(=C\c1ccccc1)C(=O)OCC(=O)N1CC2(C)CC1CC(C)(C)C2` (configuration not stated): the z-score is -1.27 (inactive) (OD600 30 h) and -0.83 under setting [1].
With `Cc1[nH]c2ccccc2c1C(=O)COC(=O)C(C)C`, the z-score reads like this: (OD600 30 h) 0.17 (inactive); under setting [1], -0.5.
Regarding `O=C(Cc1ccc(-c2ccccc2)cc1)NC(c1ccccc1)c1ccccc1`, the z-score runs as follows: (OD600 30 h) -0.71 (inactive); under setting [1], -0.45.
The like results for `CN(c1ccccc1)S(=O)(=O)c1ccc(Cl)c(C(=O)NCCc2c[nH]c3ccccc23)c1` were, in that order, 0.35 (inactive) and 0.28.
Regarding `C/C(=N\NC(=O)c1ccc(NS(=O)(=O)c2cccs2)cc1)c1ccc2ccccc2c1`, the z-score by setting is: (OD600 30 h) 0.3 (inactive); under setting [1], 0.75.
For `CCC1CCCCN1C(=S)Nc1ccc(C(C)=O)cc1` (configuration not stated), the z-score is -0.29 (inactive) (OD600 30 h) and -0.44 under setting [1].
As to `C=CCOc1c(Br)cc(/C=N\n2nnnc2N)cc1OC`, the z-score was 0.16 (inactive) (OD600 30 h) and 0.27 under setting [1].
Regarding `CCN(C(=O)COc1cccnc1[N+](=O)[O-])C1CCS(=O)(=O)C1` (configuration not stated), the z-score is, setting by setting: (OD600 30 h) 0.14 (inactive); under setting [1], 0.45.
In the case of `CCn1c(/C=N/NC(=O)c2ccc(OC)cc2)nc2ccccc21`, the z-score reads like this: (OD600 30 h) -1.61 (inactive); under setting [1], -0.95.
For the compound `CN(C)c1ccc(Nc2c3c4c(cccc4n(C)c2=O)C(=O)c2ccccc2-3)cc1`, the z-score is 12.3 (active) (OD600 30 h) and 10.3 under setting [1].
Turning to `COc1ccc(CC(=O)Nc2cc(S(=O)(=O)N3CCCCC3)ccc2N2CCN(C)CC2)cc1`, the z-score was 0.01 (inactive) (OD600 30 h) and -0.4 under setting [1].
As to `COc1ccc(/C=C/C(=O)OCC(=O)NCc2cccs2)cc1OC`, the z-score (OD600 30 h) was 1.04 (inactive) and the z-score under setting [1] worked out at 0.67.
With `O=C(OCC(=O)c1c[nH]c2ccccc12)c1cccc(O)c1`, the z-score is 0 (inactive) (OD600 30 h) and 0 under setting [1].
On the same counts, the results for `CCOc1ccc(C(=O)NC(=S)Nc2ccc(N3CCOCC3)c(Cl)c2)cc1[N+](=O)[O-]` are -1.76 (inactive) and -1.28.
As to `O=C(N/N=C\c1ccc(Br)cc1)c1ccc(Cn2cccn2)o1`, the z-score is 0.87 (inactive) (OD600 30 h) and -0.05 under setting [1].
Consider `O=c1c2sccc2nc(SCc2cc(=O)n3ccccc3n2)n1-c1ccc(Br)cc1`, for which the z-score is -0.28 (inactive) (OD600 30 h) and 0.04 under setting [1].
With `CC(=O)Nc1ccc(SCC(=O)Nc2ccccc2Oc2ccccc2)cc1`, the z-score runs as follows: (OD600 30 h) -0.06 (inactive); under setting [1], -0.09.
The like results for `CCOC(=O)C1CCN(C(=O)c2ccccc2N(C)S(=O)(=O)c2ccccc2)CC1` were, in that order, 0.01 (inactive) and -0.21.
Take `C#CCOCCOCCOCCNc1nc(N2CCN(C(=O)[C@H](C(C)C)n3cc(CCO)nn3)CC2)nc(N2CCN(C(=O)[C@H]([C@@H](C)CC)n3cc(CCCN=C(N)N)nn3)CC2)n1`: the z-score is, setting by setting: (OD600 30 h) 1.22 (inactive); under setting [1], 1.32.
The like results for `COc1ccc2c(c1)C(SCC(=O)NCc1ccccc1)CC(C)(C)O2` (configuration not stated) were, in that order, -0.16 (inactive) and -0.58.
Take `CC1(C)C=C2[C@H]3CC[C@@H]4[C@@]5(C)CCC(=O)C(C)(C)[C@@H]5CC[C@@]4(C)[C@]3(C)CC[C@@]2(C(=O)O)CC1`: the z-score is, setting by setting: (OD600 30 h) -0.02 (inactive); under setting [1], -0.53.
For `O=C(COC(=O)/C=C/c1cccc(Cl)c1)NCCc1ccccc1`, the z-score is 3.39 (active) (OD600 30 h) and 3.67 under setting [1].
In the case of `O=[N+]([O-])c1cccc(C2=NCCS2)c1`, the z-score (OD600 30 h) was 0.63 (inactive) and the z-score under setting [1] amounted to 0.08.
On to `CC(=O)N1CCN(CC(=O)Nc2ccc(SC(F)F)cc2)CC1`, for which the z-score was 1.61 (inactive) (OD600 30 h) and 1.79 under setting [1].
For `CCOC(=O)N1CCN(CC(=O)c2c(C)[nH]c3ccccc23)CC1`, the z-score by setting is: (OD600 30 h) -0.21 (inactive); under setting [1], -1.53.
For the compound `COC(=O)c1onc(-c2c(OC)cc(OC)cc2OC)c1C(=O)OC`, the z-score by setting is: (OD600 30 h) 0.49 (inactive); under setting [1], 0.26.
For `COc1cc(/C=C/CO)cc(OC)c1O[C@@H]1O[C@H](CO)[C@@H](O)[C@H](O)[C@H]1O`, the z-score reads like this: (OD600 30 h) 0.24 (inactive); under setting [1], 0.99.
Consider `Cn1cccc1/C=C1\SC(=S)N(NC(=O)c2ccc(Cl)cc2)C1=O`, for which the z-score reads like this: (OD600 30 h) -1.05 (inactive); under setting [1], -0.65.
Regarding `Cc1c(C(=O)NCCN2C(=O)S/C(=C\c3cccs3)C2=O)cccc1[N+](=O)[O-]`, the z-score is -0.51 (inactive) (OD600 30 h) and -0.6 under setting [1].
On to `COc1ccc(C(=O)NNS(=O)(=O)c2ccc(C)cc2)cc1`, for which the z-score was -0.36 (inactive) (OD600 30 h) and -1.37 under setting [1].
As for `CCOc1cccc(OCCCOc2cccc3cccnc23)c1`, the z-score (OD600 30 h) was -1.11 (inactive) and the z-score under setting [1] amounted to -0.59.
The like results for `O=C(Cc1cccc2ccccc12)NCCC1=CCCCC1` were, in that order, -0.77 (inactive) and -0.75.
The like results for `CCCNC(=O)NC(=O)COC(=O)CC(NC(N)=O)c1ccc(Cl)cc1` (configuration not stated) were, in that order, 1.01 (inactive) and 0.32.
On the same counts, the results for `O=c1[nH]c2ccccc2s1` are 0.98 (inactive) and 1.68.
As for `Cc1ccc(S(=O)(=O)C2C(=O)NC3(C)CC2c2ccccc2O3)cc1` (configuration not stated), the z-score was 0.78 (inactive) (OD600 30 h) and 0.14 under setting [1].
In the case of `CS(=O)(=O)N(Cc1ccccc1)c1ccc(C(=O)NN=C2CCCCCC2)cc1`, the z-score (OD600 30 h) is -0.22 (inactive) and the z-score under setting [1] is -0.83.
With `COc1cc(OC)cc(C(=O)NCC(=O)OCc2csc(-c3ccccc3)n2)c1`, the z-score is -0.49 (inactive) (OD600 30 h) and -0.88 under setting [1].
As to `Cc1ccc(Nc2ccc(C(N)=O)cc2[N+](=O)[O-])cc1`, the z-score by setting is: (OD600 30 h) 0.35 (inactive); under setting [1], 0.28.
